According to PubChem BioAssay AID651947 (Broad Institute, 2012):
Entries with a potency or affinity are not part of this list. Records with an inconclusive call do not appear. Values without a mark were called inactive.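 The calls were made as follows: active = luminescence drop in HepG2 cells whose fitted half-effect dose is at most twice the top valid dose; inconclusive = flat curve with 30 to 70% signal loss, or unreliable fit; inactive = the rest.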

Assay: cytotoxicity in HepG2 cells, dose response, cytotoxicity control, cell-based, plate reader, dry powder (AID 651947)
Details: HepG2 viability, ATP luminescence (CellTiter-Glo), 48 h, active compounds read low; at 26 µM unless noted

SMILES | max activity
c1ccc(COc2nnc(-c3ccccc3)o2)cc1 | -50.7% [at 1.6 µM]
Clc1ccccc1-c1nnc(SCc2ccccc2)o1 | -37.6% [at 6 µM]
COc1ccc(-c2nnc(SCc3ccc(Cl)cc3)o2)cc1 | -16.2% [at 0.38 µM]
c1ccc(-c2nnc(SCc3ncco3)o2)cc1 | 8.06% [at 0.195 µM]
c1ccc(-n2cc(CSc3nnc(C4CCCC4)o3)nn2)cc1 | 20.3% [at 0.38 µM]
CS(=O)(=O)c1ccccc1CSc1nnc(-c2ccccc2)o1 | -12.5% [at 12 µM]
Clc1ccc(-c2nnc(SCc3cn(-c4ccccc4)nn3)o2)cc1 | -13% [at 3 µM]
Fc1ccccc1-c1nnc(SCc2ccccc2)o1 | -29.8% [at 0.195 µM]
Cc1ccc(-c2nnc(SCc3ccccc3)o2)cc1 | 15.2% [at 3 µM]
CS(=O)(=O)c1ccc(-c2nnc(SCc3ccccc3)o2)cc1 | -40.3%
Clc1cccc(-c2nnc(SCc3ccccc3)o2)c1 | -48.3% [at 3 µM]
c1ccc(-c2nnc(SC3CCCCC3)o2)cc1 | -38.4%
COCCOCCSc1nnc(-c2ccccc2)o1 | -8.39% [at 1.6 µM]
COc1ccccc1-c1nnc(SCc2ccccn2)o1 | -21.6%
c1ccc(CSc2ncc(-c3ccccc3)o2)cc1 | -32.2% [at 0.195 µM]
c1ccc(CSc2nnc(C3CCCCC3)o2)cc1 | 16.5% [at 3 µM]
CN(Cc1ccccc1)c1nnc(-c2ccccc2)o1 | -28.2%
Fc1cccc(-c2nnc(SCc3ccccn3)o2)c1 | 26.1% [at 12 µM]

SMILES | max activity
Cc1ccc(CSc2nnc(-c3ccccc3)o2)cc1 | 15.4% [at 3 µM]
c1ccc(CSc2nnc(-c3cc4ccccc4o3)o2)cc1 | 34.2% [at 6 µM]
c1ccc(-c2nnc(SC(c3ccccc3)c3ccccc3)o2)cc1 | -33% [at 0.8 µM]
c1ccc(CSc2nnc(-c3ccc(-c4ccccc4)cc3)o2)cc1 | 15.5%
c1ccc(CCc2nnc(-c3ccccc3)o2)cc1 | 27.6%
c1ccc(CSc2nnc(-c3ccco3)o2)cc1 | -42.4% [at 6 µM]
c1ccc(-c2nnc(SCc3cscn3)o2)cc1 | -61.2% [at 12 µM]
Cc1nnc(SCc2ccccc2)o1 | -55.2% [at 0.195 µM]
c1ccc(CSc2nnc(-c3ccccn3)o2)cc1 | -20.9% [at 1.6 µM]
c1ccc(Cn2cc(CSc3nnc(-c4ccccc4)o3)nn2)cc1 | -41.8%
c1ccc(-c2nnc(SCCN3CCOCC3)o2)cc1 | -7.63% [at 0.38 µM]
FC(F)(F)Oc1ccc(-c2nnc(SCc3ccccc3)o2)cc1 | 21.1% [at 12 µM]
Fc1ccc(Cn2cc(CSc3nnc(C4CCCC4)o3)nn2)cc1 | -18.5% [at 6 µM]
CC1(O)CN(CCSc2nnc(-c3ccccc3)o2)C1 | -33.4% [at 0.195 µM]
Clc1ccccc1CSc1nnc(-c2ccccc2)o1 | 17.5% [at 0.195 µM]
N#Cc1ccccc1CSc1nnc(-c2ccccc2)o1 | 22.9% [at 3 µM]
c1ccc(CSc2nnc(-c3cccnc3)o2)cc1 | -26.9% [at 0.8 µM]
FC(F)(F)Oc1cccc(CSc2nnc(-c3ccccc3)o2)c1 | 19.6% [at 0.38 µM]
